Screens deposited in PubChem BioAssay by several laboratories.
Shown are actives, neighbours in structure and some others; about 4.9% of the full set was active somewhere.
SKKanGAS inh: SKKanGAS growth inhibition; inhibition, % at 7.5 µM; 1.3% of 300,000 active; S. pyogenes SKKanGAS, kanamycin growth, BacTiter-Glo, 6 h;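 active = mean replicate score, as percent of positive control median, at least 50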;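 also: strain carries kanamycin resistance gene driven by streptokinase promoter and grows in 40 µg/ml kanamycin; loss of luminescence reflects streptokinase promoter inhibition or plain growth inhibition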
tim23-1 inh: inhibits growth of tim23-1 mutant yeast; S. cerevisiae tim23-1 growth, BacTiter-Glo luminescence, 24 h; inhibition, % at 20 µM; 1.3% of 330,000 active; AID 463212;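 active = growth inhibition of the mutant yeast at or above 50%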;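 also: temperature-sensitive mutant grown at 25 °C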
NALP1 inh: blocks the NALP1 inflammasome reconstituted in yeast; S. cerevisiae NALP1/ASC/caspase-1 growth, X-gal OD620, 72 h; inhibition, % at 10 µM; 0.61% of 280,000 active; in the data active = inhibition mostly above about 24%, no sharp cut-off; inactive = mostly below about 32%
TIM10 inh: inhibits growth of TIM10 yeast strain; S. cerevisiae TIM10 strain growth, BacTiter-Glo luminescence, 24 h; inhibition, % at 10 µM; 1.4% of 330,000 active; AID 463195;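 active = inhibition of 40% or more at the single tested concentration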;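 also: wild-type TIM10 isogenic control strain grown at permissive 25 °C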
NALP3 yeast inh: blocks the NALP3 inflammasome reconstituted in yeast; Yeast reconstituted NLRP3/ASC/caspase-1, beta-gal luminescence, 24 h; AID 2825; 0.39% of 330,000 active; inhibition, % at 10 µM;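 active = inhibition of 50% or more; inactive = inhibition below 50%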
tim10-1 inh: tim10-1 yeast growth inhibition; S. cerevisiae tim10-1 ts strain growth, BacTiter-Glo, 24 h; inhibition, % at 20 µM; 2.2% of 330,000 active; AID 463190;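 active = inhibition of at least 40%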;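 also: mutant grown at 25 °C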
tim10 confirm: TIM10 yeast growth inhibition, confirmed; shares compounds with TIM10 inh; S. cerevisiae tim10 strain growth, BacTiter-Glo luminescence, 24 h; inhibition, % at 10 µM; 63% of 4,600 active; AID 463215;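 active = inhibition of yeast growth at or above a set limit in either of two replicates at 10 µM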; also: this counterscreen used the strain with wild-type TIM10
tim23-1 confirm: tim23-1 yeast growth inhibition, confirmed; shares compounds with tim23-1 inh; S. cerevisiae tim23-1 growth, BacTiter-Glo luminescence, 24 h; inhibition, % at 20 µM; 83% of 4,400 active;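 active = inhibition above about 39% in either of two replicate wells at 20 µM, limit read from the data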;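 also: temperature-sensitive tim23-1 mutant grown at 25 °C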
A number is an active result; i = inactive; nt = not tested or not shown.

SMILES	SKKanGAS inh	tim23-1 inh	NALP1 inh	TIM10 inh	NALP3 yeast inh	tim10-1 inh	tim10 confirm	tim23-1 confirm
CCOc1cc(/C=C2\COc3ccccc3C2=O)cc(Br)c1OCC(=O)N(C)C	i	50	i	i	i	i	nt	57
Cc1ccc(C(=O)O/N=C2\CCCc3ccccc32)cc1	i	i	i	i	i	i	nt	nt
O=C(O)CC/C(=N\NC(=O)c1ccncc1)c1ccccc1	i	i	i	i	i	i	nt	nt
CCCOc1ccc(-c2nc[nH]c2[N+](=O)[O-])cc1	i	i	i	i	i	i	nt	nt
CC(C)(C)C(=O)Nc1ccccc1C(=O)Nc1cccnc1	i	i	i	i	i	i	nt	nt
CCOC(=O)Nc1ccc2nc(N3CCCCCC3)sc2c1	i	50.0	i	40.1	i	i	39.9	i
CNC(=S)N/N=C/c1cn(Cc2ccc(F)cc2)c2ccccc12	i	51	i	40	i	i	49	39
O=C(CNC(=O)C1CCCCC1)Nc1cc(Cl)cc(Cl)c1	i	i	i	41	i	i	i	nt
Oc1ccc(Cl)cc1Cc1cc(Cl)ccc1O	i	73	i	50	i	i	63	i
CCOC(=O)CS(=O)(=O)c1nc(-c2ccccc2)cc(C(F)(F)F)n1	i	64.3	i	44.2	i	i	55.2	i
c1ccc2c(c1)ncn2CCC1CCCCC1	i	53	i	42	i	i	35	i
O=C(CCCl)Nc1nc2c(s1)CCc1ccccc1-2	i	70	i	i	i	i	nt	74
Cc1cnn(-c2nc(-c3ccccc3)cc(-c3ccccc3)n2)c1	76	52	i	i	i	i	nt	56
CC(C)(C)c1cnnn1-c1cccc([N+](=O)[O-])c1	i	i	i	i	i	i	nt	nt
Cc1cccc(N=N/C(=C\O)C(=O)c2cccs2)c1	i	58.2	i	43.1	i	i	44.8	60.5
CCCC(=O)Nc1ccc(C(=O)n2ccc(C)n2)cc1	i	i	i	i	i	i	nt	nt
CCCCc1nc(NCCO)c(C#N)c2c1CCCC2	i	i	i	i	i	i	nt	nt
COc1cc(NC(=O)CSc2cc(C)c3cc(C)cc(C)c3n2)c(C(=O)O)cc1OC	i	i	nt	44.7	i	i	17.9	nt
CCOC(=O)C1=C(Cc2ccc(OC)cc2)C(=O)c2ccccc2C1=O	nt	nt	i	nt	nt	nt	nt	nt
S=C(Nc1ccccc1)Nc1ccc(Cl)cc1Cl	i	i	i	i	i	i	nt	nt
O=C(N/N=C/c1ccccc1O)c1cccc2ccccc12	105.5	66.5	i	40.7	i	i	i	i
O=C(Nc1ccc2c(c1)OCCO2)c1cccs1	i	55.8	nt	44.6	i	i	49.5	64.7
Cc1cccc(OCc2nnc(SCC(=O)N3c4ccccc4CC3C)n2C)c1C (configuration not stated)	i	54.4	i	44.4	i	i	i	42.2
O=C(COC(=O)c1ccc(O)cc1)Nc1ccccc1	i	i	i	i	i	i	nt	nt
Cc1cc(C)n(-c2nc3ccccc3c(=O)n2OCc2ccc(F)cc2)n1	i	i	i	i	i	i	nt	nt
SMILES	SKKanGAS inh	tim23-1 inh	NALP1 inh	TIM10 inh	NALP3 yeast inh	tim10-1 inh	tim10 confirm	tim23-1 confirm
CN(C(=O)COC(=O)CNC(=O)c1sc2ccccc2c1Cl)C1CCS(=O)(=O)C1 (configuration not stated)	nt	i	nt	i	i	i	nt	nt
CC(C)c1ccc2oc(=O)cc(CN3CCOCC3)c2c1	i	i	i	i	i	i	nt	nt
O=C(O)CCS(=O)(=O)c1nc(-c2cccs2)cc(C(F)(F)F)n1	i	i	i	i	i	i	nt	nt
CCCCc1nnc(NC(=O)c2ccc(OCc3c(C)noc3C)cc2)s1	nt	i	nt	i	i	i	nt	nt
C=CCS/C(N)=N\N=C\c1c(O)ccc2ccccc12	i	53	i	53	i	i	42	71
O=C(COC(=O)c1ccc(O)cc1O)Nc1cc(-c2ccccc2)nn1-c1ccccc1	i	i	nt	i	i	i	nt	nt
Cc1cc(NC(=O)c2ccco2)sc1C	nt	51.9	nt	43.2	i	i	i	59.2
O=C(/C=C/c1cccs1)N1CCOCC1	i	i	i	i	i	i	nt	nt
O=c1c2ccccc2oc2cc(-c3ccc(CN4CCOCC4)cc3)ccc12	nt	i	nt	i	i	i	nt	nt
Cc1ccc(C(=O)Nc2cccc(Oc3ccccc3)c2)o1	i	57.6	i	49.5	i	i	56.1	76.7
COc1ccc(CN=C2NN=C(c3ccc(Cl)cc3)CS2)cc1	i	65.3	i	45.6	i	i	31.5	67.7
N#C/C(=C\c1cccc(O)c1)C(=O)N1CCCCC1	i	i	i	i	i	i	nt	nt
Cc1ccc(N=Nc2ccc(O)cc2)c(Br)c1	i	66.2	i	51.7	i	i	71.4	i
CCC1CCCCN1C(=S)NC(=O)c1cccs1 (configuration not stated)	i	i	i	i	i	i	nt	nt
S=C(Nc1ccc2nsnc2c1)N1CCCCCC1	i	54.8	i	i	i	i	nt	39.9
COc1ccc(C(C[N+](=O)[O-])c2c(-c3ccccc3)cc3ccccn23)cc1OC (configuration not stated)	i	50	i	i	i	i	nt	62
CC(C)c1nc(Cl)c(C#N)c2c1CCCC2	i	i	i	i	i	i	nt	nt
CC1=CC(C)(C)N(C(=O)CN2C(=O)c3ccccc3C2=O)c2ccc(C)cc21	i	60.3	i	43.8	i	i	50.1	58.9
Cc1ccc(S(=O)(=O)CC(CN2CCCCC2)N2CCCCC2)cc1 (configuration not stated)	i	nt	i	nt	nt	nt	nt	nt
Cc1cc2nn(-c3cccc4ccccc34)nc2cc1N	i	i	i	i	i	i	nt	nt
O=C(Nc1ccc2nc(-c3ccccc3)[nH]c2c1)c1ccco1	i	i	i	50	i	i	i	nt
c1ccc(Oc2ccc(-c3ccn[nH]3)cc2)cc1	i	i	i	i	i	i	nt	nt
Cn1c(CSc2nc3ccc(Br)cc3[nH]2)nc2ccccc21	i	61.1	i	40.6	i	i	i	57.4
CC1CCCCN1C(=S)NC(=O)c1cc(Br)ccc1Cl (configuration not stated)	nt	54	nt	41	i	i	44	50
